Each structure is given as a SMILES string. Compounds without any hit were thinned out: in the full panel of roughly 83,000, 20% have a hit.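 48-hour exposure, single concentration, 96-well plates; percent growth endpoint where 0 means no net growth. Active: below 10.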 Values without a mark were called inactive. Active and inactive are the calls of the source.

The values below come from PubChem BioAssay (NCI).

Some test systems named below: HCT-15 colon; HT29 colon; SNB-75 CNS; SNB-19 CNS; U251 CNS; PC-3 prostate; SK-MEL-5 melanoma; LOX IMVI melanoma; SK-MEL-28 melanoma; SK-MEL-2 melanoma; EKVX NSCLC; SN12C renal; UO-31 renal; TK-10 renal; ACHN renal; CAKI-1 renal; A498 renal; CCRF-CEM leukemia; MOLT-4 leukemia; UACC-62 melanoma.
Experiment in all cases: NCI-60 one-dose screen, 48 h (100 = growth as untreated, 0 = no growth, -100 = all killed)
What all share (conditions): 10 µM unless noted

For the compound `CCOC(=O)c1c(NC(=O)c2ccc(OC)cc2)sc2c(CN(C)C)c(O)ccc12`, the growth in the test on HCT-15 colon was 52.5%; with HT29 colon it was 13.9%; with SNB-75 CNS it was 67.7%; with SNB-19 CNS, 89%; in the test on U251 CNS, 79.5%; in the test on PC-3 prostate, 78.9%. The growth is 81.3% in the test on SK-MEL-5 melanoma; 61.3% with LOX IMVI melanoma; -30.4% (active) in the test on SK-MEL-28 melanoma; 105% in the test on SK-MEL-2 melanoma; 95.9% in the test on EKVX NSCLC; 77.5% in the test on SN12C renal. Further, the growth is 88.8% with UO-31 renal; 94.4% with TK-10 renal; 6.26% (active) in the test with ACHN renal; 72.3% in the test on CAKI-1 renal; 68.9% in the test on A498 renal; 56.6% with CCRF-CEM leukemia. Moreover, the growth in the test with MOLT-4 leukemia is 61.2%.

Take `O=C1/C(=C/c2ccccc2)CN(C(=O)c2cccnc2)C/C1=C\c1ccccc1`: the growth in the test on HCT-15 colon was -5.39% (active); with HT29 colon, -34% (active); in the test with SNB-75 CNS, 81.6%; with SNB-19 CNS, 6.39% (active); with U251 CNS, -23.8% (active); in the test with PC-3 prostate, -17.6% (active). Besides, the growth with SK-MEL-5 melanoma is -39.1% (active); with LOX IMVI melanoma it was -84% (active); in the test with SK-MEL-28 melanoma, -9.39% (active); in the test with SK-MEL-2 melanoma it was 89.6%; in the test on EKVX NSCLC, 30.2%; in the test on SN12C renal, 6.72% (active). The growth with UO-31 renal was -54.5% (active); in the test with TK-10 renal, 20.7%; with ACHN renal, -15.7% (active); with CAKI-1 renal it was 5.87% (active); in the test with A498 renal, 65.3%; in the test with CCRF-CEM leukemia it was -15% (active). Moreover, the growth with MOLT-4 leukemia was 0.998% (active).

Turning to `CC(C)CSc1oc(-c2ccccc2)nc1S(=O)(=O)c1ccccc1`, the growth was 93.7% with HCT-15 colon; 86.2% in the test with HT29 colon; 89.3% in the test on SNB-75 CNS; 102% with SNB-19 CNS; 84.2% in the test with U251 CNS; 79.9% in the test with PC-3 prostate. Also, the growth in the test on SK-MEL-5 melanoma was 90.7%; in the test on UACC-62 melanoma it was 66.9%; with LOX IMVI melanoma, 96.1%; with SK-MEL-28 melanoma, 115%; in the test on EKVX NSCLC it was 88.8%; with SN12C renal, 95%. Further, the growth in the test on UO-31 renal is 75.7%; with TK-10 renal, 65.6%; in the test on ACHN renal, 89.9%; in the test on CAKI-1 renal it was 76.7%; with A498 renal, 84.9%; with CCRF-CEM leukemia, 86.9%. Further, in the test on MOLT-4 leukemia, the growth is 76.1%.

Consider `CCN(CCO)CC(C)Nc1ccc([N+](=O)[O-])c2sc3ccccc3c(=O)c12` (configuration not stated), for which the growth is 27.2% with HCT-15 colon; 11.3% with HT29 colon; 36.4% with SNB-75 CNS; 43.2% in the test on SNB-19 CNS; 26.7% with U251 CNS; 28.3% in the test with PC-3 prostate. For the same compound, the growth in the test with SK-MEL-5 melanoma is 12.3%; in the test on LOX IMVI melanoma, 16.2%; with SK-MEL-28 melanoma, 44.4%; in the test with SK-MEL-2 melanoma it was 36.6%; in the test on EKVX NSCLC it was 25.7%; with SN12C renal, 28.2%. Further, the growth was -15.6% (active) with UO-31 renal; 58.8% in the test with TK-10 renal; 11.5% in the test with ACHN renal; -3.3% (active) in the test on CAKI-1 renal; 50.6% with A498 renal; 35.6% in the test on CCRF-CEM leukemia. Moreover, the growth with MOLT-4 leukemia was 17.3%.

In the case of `CSCCC(NC(=O)c1ccccc1)C(=O)N/N=C1\S/C(=C/c2ccc(Cl)cc2)C(=O)N1C` (configuration not stated), the growth in the test on HCT-15 colon is 96.4%; with HT29 colon, 91.4%; in the test on SNB-75 CNS, 57.8%; in the test on SNB-19 CNS, 68.1%; in the test with U251 CNS, 64.2%; in the test on PC-3 prostate, 84.9%. Besides, the growth with SK-MEL-5 melanoma was 82.9%; in the test with LOX IMVI melanoma, 89.3%; in the test on SK-MEL-28 melanoma, 85.9%; in the test on SK-MEL-2 melanoma, 97.4%; in the test on EKVX NSCLC, 92.7%; in the test with SN12C renal, 97.3%. Further, the growth in the test on UO-31 renal is 90.6%; in the test on TK-10 renal, 105%; in the test on ACHN renal, 76.5%; in the test on CAKI-1 renal it was 117%; in the test on A498 renal, 103%; with CCRF-CEM leukemia it was 4.24% (active). Further, the growth in the test on MOLT-4 leukemia was 66.8%.

As to `N#Cc1c(-c2ccccc2)c(C#N)c2c(C#N)c(N)nn2c1N`, the growth in the test with HCT-15 colon was 24.3%; in the test with HT29 colon, 8.55% (active); in the test with SNB-75 CNS, 52.1%; in the test on SNB-19 CNS, 38.1%; in the test on U251 CNS it was 20.3%; in the test on PC-3 prostate, 50.5%. Besides, the growth is 24.7% in the test on SK-MEL-5 melanoma; 35.6% in the test with LOX IMVI melanoma; 56.8% in the test on SK-MEL-28 melanoma; 9.95% (active) with SK-MEL-2 melanoma; 47.3% with EKVX NSCLC; 51.7% in the test with SN12C renal. Further, the growth in the test with UO-31 renal was 52.1%; with TK-10 renal, 67%; in the test with ACHN renal, 60.9%; in the test with CAKI-1 renal, 47%; in the test with A498 renal it was -8.04% (active); in the test with CCRF-CEM leukemia, 13.3%. Further, in the test with MOLT-4 leukemia, the growth is 11.7%.

In the case of `COc1ccc2nc(Cl)c(/C=C/C(=O)c3ccc(NC(=O)CSc4nnc(-c5ccc(Cl)c(Cl)c5)n4-c4ccccc4)cc3)cc2c1`, the growth in the test on HCT-15 colon was 105%; with HT29 colon, 90.1%; with SNB-75 CNS, 84.1%; in the test on SNB-19 CNS, 91.3%; in the test with U251 CNS, 87.4%; with PC-3 prostate, 72.5%. Further, the growth is 94.5% with SK-MEL-5 melanoma; 97.6% with LOX IMVI melanoma; 107% with SK-MEL-28 melanoma; 87.6% with SK-MEL-2 melanoma; 93.2% in the test on EKVX NSCLC; 88.2% in the test with SN12C renal. Also, the growth in the test on UO-31 renal was 79.3%; in the test with TK-10 renal, 100%; with ACHN renal it was 103%; in the test on CAKI-1 renal, 77.6%; in the test on A498 renal it was 87%; with CCRF-CEM leukemia, 90.8%. For the same compound, the growth in the test on MOLT-4 leukemia is 86.4%.

Take `O=c1oc2c(cnc3ccccc32)cc1-c1cccs1`: the growth is 112% in the test on HCT-15 colon; 111% with HT29 colon; 92% with SNB-75 CNS; 101% in the test on SNB-19 CNS; 99.4% in the test with U251 CNS; 97.3% in the test with PC-3 prostate. Further, the growth with SK-MEL-5 melanoma is 101%; in the test on LOX IMVI melanoma, 106%; in the test on SK-MEL-28 melanoma it was 115%; with SK-MEL-2 melanoma, 108%; with EKVX NSCLC it was 103%; in the test with SN12C renal, 98.4%. Besides, the growth in the test with UO-31 renal is 88.3%; with TK-10 renal, 106%; with ACHN renal, 102%; in the test on CAKI-1 renal it was 88.9%; in the test with A498 renal, 107%; in the test on CCRF-CEM leukemia, 103%. Further, the growth in the test on MOLT-4 leukemia is 102%.
